# The sample as a whole holds a higher share of the strongest signals than the screen did.
# B1: TbCVNHOa (Tuber borchii), Q5MK11 (protein)
# chain: MSYADSSRNAVLTNGGRTLRAECRNADGNWVTSELDLDTCIGNPNGFLGWGMQNFSHSSEDIKLEEGGRKLTCRPKTVDGGFRERQGIDLNRIQNVNGRLVFQ
# Key:
# Assay in all cases: glycan array binding signal (z-score within array); higher = stronger binding
# Conditions in all cases: glycan notation: IUPAC condensed, linker removed
# [1] = target: Fuc(a1-2)Gal(b1-3)GlcNAc(b1-3)Gal(b1-4)Glc
# In short: (§1)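 Glycan array data came from 3228 arrays in the Consortium for Functional Glycomics database, and only arrays with an available protein sequence were kept. Glycan names were put into IUPAC-condensed notation, and columns mapping to the same glycan were averaged. The binding signal is a within-array Z-score, averaged across arrays of one protein sequence run at different concentrations or buffers and across linkers. A negative Z-score can be read as non-binding.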
# [2] = target: Fuc(a1-2)Gal(b1-4)GlcNAc(b1-2)Man(a1-6)[Gal(b1-4)GlcNAc(b1-2)Man(a1-3)]Man(b1-4)GlcNAc(b1-4)GlcNAc
# In short: as §1
# [3] = target: Fuc(a1-2)Gal(b1-4)GlcNAc(b1-3)Gal(b1-4)GlcNAc(b1-3)Gal(b1-4)GlcNAc
# In short: as §1
# [4] = target: Fuc(a1-2)Gal(b1-4)GlcNAc6S
# In short: as §1
# [5] = target: Fuc(a1-2)Gal6S(b1-4)GlcNAc
# In short: as §1
# [6] = target: Fuc(a1-3)[Gal(b1-4)]GlcNAc
# In short: as §1
# Gal(a1-3)Gal(b1-4)Glc = target: Gal(a1-3)Gal(b1-4)Glc
# In short: as §1
# Gal(b1-3)GalNAc = target: Gal(b1-3)GalNAc
# In short: as §1
# [7] = target: Gal(b1-3)GlcNAc(b1-3)Gal(b1-4)Glc
# In short: as §1
# [8] = target: Gal(b1-4)GlcNAc(b1-3)Gal(b1-4)Glc
# In short: as §1
# GlcA(b1-3)Gal = target: GlcA(b1-3)Gal
# In short: as §1
# [9] = target: GlcNAc(b1-3)[GlcNAc(b1-6)]Gal(b1-4)GlcNAc
# In short: as §1
# [10] = target: GlcNAc(b1-4)GlcNAc(b1-4)GlcNAc(b1-4)GlcNAc(b1-4)GlcNAc(b1-4)GlcNAc
# In short: as §1
# [11] = target: Man(a1-2)Man(a1-2)Man(a1-3)Man
# In short: as §1
# Man(a1-3)[Man(a1-6)]Man = target: Man(a1-3)[Man(a1-6)]Man
# In short: as §1
# Man(b1-4)GlcNAc = target: Man(b1-4)GlcNAc
# In short: as §1
# [12] = target: Neu5Ac(a2-3)Gal(b1-4)[Fuc(a1-3)]GlcNAc(b1-6)[Gal(b1-3)]GalNAc
# In short: as §1
# [13] = target: Neu5Ac(a2-6)Gal(b1-4)GlcNAc(b1-2)Man(a1-6)[GlcNAc(b1-2)Man(a1-3)]Man(b1-4)GlcNAc(b1-4)GlcNAc
# In short: as §1
binder,measurement,setting,value
B1,glycan array binding signal (z-score),[1],1.94
same,glycan array binding signal (z-score),[2],-0.642
same,glycan array binding signal (z-score),[3],-0.116
same,glycan array binding signal (z-score),[4],0.067
same,glycan array binding signal (z-score),[5],0.327
same,glycan array binding signal (z-score),[6],-0.024
same,glycan array binding signal (z-score),Gal(a1-3)Gal(b1-4)Glc,1.45
same,glycan array binding signal (z-score),Gal(b1-3)GalNAc,-0.24
same,glycan array binding signal (z-score),[7],2.76
same,glycan array binding signal (z-score),[8],1.38
same,glycan array binding signal (z-score),GlcA(b1-3)Gal,-0.018
same,glycan array binding signal (z-score),[9],0.219
same,glycan array binding signal (z-score),[10],-0.762
same,glycan array binding signal (z-score),[11],5.14
same,glycan array binding signal (z-score),Man(a1-3)[Man(a1-6)]Man,-0.273
same,glycan array binding signal (z-score),Man(b1-4)GlcNAc,-0.533
same,glycan array binding signal (z-score),[12],0.487
same,glycan array binding signal (z-score),[13],-0.034

# From the supplement of paper PMC8728848
